# Screening results as filed in PubChem.
# This is a sample that favours compounds with a hit; in the whole collection about 3.1% have one here.
# CF NFkB inh – inhibitors of cystic fibrosis induced NF-kB; KKLEB NF-kB-GFP reporter, PAF-induced, GFP fluorescence overnight; inhibition, % at 5 µM; 360,000 compounds, 0.86% hits;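 active = at least 50% inhibition at 5 µM, scaled per plate between neutral and stimulator controls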;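 also: PAF is a Pseudomonas aeruginosa culture filtrate used as stimulus; plate controls were PAF-stimulated DMSO wells for no effect and unstimulated DMSO wells for full effect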
# HIF-2a block – HIF-2a inhibition | 786-0 RCC cells HIF-2a reporter, luciferase luminescence, overnight | inhibition, % at 18.8 µM | 360,000 compounds, 0.72% hits;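 active = inhibition of the luminescence signal of 40% or more relative to plate controls, in a single-dose primary screen at 18.75 µM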
# ABHD5 PLIN5 PPI – ABHD5-PLIN5 protein interaction inhibition | inhibition, % at 4 µM | Q00G26+Q8WTS1 | 360,000 compounds, 0.78% hits | Split G. princeps luciferase complementation, luminescence, 4 h;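 active = inhibition above the mean inhibition across every tested compound plus 3 SD, cut at about 22% in these data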;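 also: 0% = DMSO only wells and the 100% control is not disclosed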
# Peg3 promoter – Peg3 promoter activity inhibition. AID 588405. 360,000 compounds, 1.7% hits. inhibition, % at 20 µM. HeLa PEG-Prom luciferase reporter, luminescence, overnight;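 active = inhibition of at least 50% at 20 µM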
# KKLEB tox – reduces viability of KKLEB cystic fibrosis airway cells | 360,000 compounds, 0.36% hits | AID 602141 | activity change (cytotoxicity), % at 5 µM | KKLEB CF airway cells viability, ATPlite luminescence, overnight; stronger effect = lower value; cells stimulated with P. aeruginosa culture filtrate;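 active = corrected activity change at or below -50% at 5 µM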
# MITF TRPM1 inh – inhibitors of MITF-driven TRPM1 promoter in melanoma cells; inhibition, % at 12.5 µM; 330,000 compounds, 0.83% hits; SK-MEL-5 TRPM1 promoter luciferase, 24 h; AID 488899;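 active = mean inhibition across replicates of 60% or more, whatever share of single replicates reaches that level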
# * hit, by the source's call; / = no result shown.
SMILES,CF NFkB inh,HIF-2a block,ABHD5 PLIN5 PPI,Peg3 promoter,KKLEB tox,MITF TRPM1 inh
c1ccc(C2=Nn3c(nnc3-c3cccs3)SC2)cc1,-12,-1,-3,8,-13,-8
N#CCCn1cc(C(=O)Nc2ccc(C(=O)O)cc2)c(-c2cccc(Br)c2)n1,-4,11,4,-2,0,5
COC(=O)[C@]1(CC(C)C)N[C@H](c2ccc(-c3cccc(Cl)c3)cc2)[C@@H]2C(=O)N(C)C(=O)[C@@H]21,32,6,-21,-22,-3,1
Clc1ccc(/C=C/c2nc3ccccc3[nH]2)c(Cl)c1,-18,-93,-2,-83,-76*,5
Cc1ccc(C(=O)NCCc2ccccc2)cc1,-11,54*,7,45,-8,38
O=C(CCl)N1CCCC1c1ccc2c(c1)OCCO2 (centres undefined),27,23,0,40,-15,90*
OC(CNCCC1C=Nc2ccccc21)Cn1c2ccc(Cl)cc2c2cc(Cl)ccc21 (centres undefined),31,14,20,102*,-30,91*
CCOCC(=O)Nc1nc2ccc(C)cc2s1,23,-229,-5,-282,-9,-76
Nc1cccc(-c2nc3cc(S(=O)(=O)c4ccc5oc(-c6cccc(N)c6)nc5c4)ccc3o2)c1,-10,-5,2,73*,9,55
COc1cccc(NC(=O)CCN2C(=O)c3ccccc3Sc3ncccc32)c1,-12,4,1,7,10,4
O=C(CN(c1ccc(Cl)cc1)S(=O)(=O)c1ccc(Cl)c([N+](=O)[O-])c1)NCCc1ccc(F)cc1,-5,28,2,95*,-3,70*
C=CC(=O)Nc1cccc(Oc2ccnc(Nc3ccc(N4CCN(C)CC4)cc3)n2)c1,63*,59*,12,52*,-24,28
O=C(COc1ccc(Br)cc1)NCC1COc2ccccc2O1 (centres undefined),-6,0,-10,6,3,12
CN(C(=O)CSc1nc2ccccc2n1C)C1CCS(=O)(=O)C1 (centres undefined),6,-4,-7,68*,-11,-6
O=C(Nc1ccc(N2CCCCC2)cc1)c1ccccn1,-5,93*,-4,91*,-77*,82*
CN(C)c1ccc(C(=S)Nc2ccccc2)cc1,2,-51,7,-77,-4,-19
C=CCn1c(SCc2ccc(C(=O)Nc3nccs3)cc2)nnc1-c1ccc(C)c(Cl)c1,23,-46,-1,52*,-5,19
O=C(N/N=C/c1c(O)ccc2ccccc12)c1cccc(C(F)(F)F)c1,50,-21,-9,68*,-52*,71*
FC(F)(F)c1cnc(NNC(=S)Nc2cccnc2)c(Cl)c1,7,26,-7,29,0,21
CC(C)CN(C(=O)COC(=O)c1cnc(Cl)c(Cl)c1)c1c(N)n(Cc2ccccc2)c(=O)[nH]c1=O,28,12,-8,85*,-10,4
COc1cccc2c1C(=O)c1c(O)c3c(c(O)c1C2=O)C[C@@](O)(C(=O)CO)C[C@@H]3O[C@H]1C[C@H](N)[C@H](O)[C@H](C)O1,83*,19,6,95*,-52*,87*
Cc1c(C(=O)N2CCN(c3ccccc3)CC2)sc2ncnc(N3CCN(c4ccccn4)CC3)c12,-13,13,-1,56*,-11,27
CCN(Cc1ccccc1)S(=O)(=O)c1ccc(C(=O)N(CCCN(C)C)c2nc3cc(OC)ccc3s2)cc1,12,-28,6,-11,0,63*
COC(=O)c1ccccc1NC(=O)c1nc(S(=O)(=O)Cc2ccccc2)ncc1Cl,96*,-33,-2,92*,-95*,93*
O=C(CCN1C(=O)/C(=C\c2ccccc2)SC1=S)N1CCCCC1,33,45*,1,94*,0,-6
SMILES,CF NFkB inh,HIF-2a block,ABHD5 PLIN5 PPI,Peg3 promoter,KKLEB tox,MITF TRPM1 inh
CC1(C)CCN2CCC(C)(C)c3c(O)ccc1c32,23,15,11,48,-10,64*
CCC[C@H]1CC(=O)C=C(c2ccc(OC)cc2)ON1C(=O)OC(C)(C)C,20,-14,6,-4,-16,6
O=C(Nc1ccncc1)Nc1cccc(Cl)c1,9,-83,-4,-93,-5,-19
CC1CNC(=S)N(c2ccc(F)cc2)C1=O (centres undefined),-23,5,-7,-3,-3,-9
C[C@]12C=CC(=O)C=C1CC[C@@H]1C2[C@@H](O)C[C@@]2(C)C1CC[C@]2(O)C(=O)COC(=O)CCC(=O)O (some centres undefined),74*,25,-2,-6,2,-7
CCOc1ccc(-n2c(N)c(C(=O)NCc3ccco3)c3nc4ccccc4nc32)cc1,6,0,33*,34,-2,-19
Cc1ccc(C2=NS(=O)(=O)N(C)C(C(=O)N3CCOCC3)=C2)cc1,12,8,3,12,14,6
COc1cc(OC)cc(-c2sc3ccc(OC)cc3c2-c2ccc(OCCN3CCCCC3)cc2)c1,69*,-23,9,90*,-75*,-5
COc1ccc(N2C(=O)CC(Sc3nnnn3-c3ccc(F)cc3)C2=O)cc1 (centres undefined),27,0,52*,114*,-2,22
Cc1ccc(N(C)S(=O)(=O)c2ccc3c(c2)NC(=O)C(C)S3)cc1 (centres undefined),-2,16,-10,19,-4,10
Oc1ccc(C[C@H]2CNC(=S)N2CCc2cc(C(F)(F)F)cc(C(F)(F)F)c2)cc1,9,0,-2,-15,-10,/
O=C1c2cccc(NCCCNCCO)c2C(=O)c2cccc(NCCCNCCO)c21,-34,48*,11,109*,-4,86*
N#C/C(=C(/O)COc1ccc(Cl)cc1)c1nc2ccccc2s1,50*,-64,4,-8,-34,6
N=c1n(CCO)c2ccccc2n1CCOc1ccc(Cl)cc1Cl,14,-1,11,103*,-24,4
C[N+](C)(C)CCCCCC[N+](C)(C)C,1,-2,3,-5,-14,-2
COc1ccccc1N1CCN(c2ncnc3c2oc2ccccc23)CC1,14,-163,0,57*,-7,2
O=C(CCNC(=O)C1CCN(S(=O)(=O)c2ccccc2)CC1)NCc1cccnc1,5,13,3,-4,-3,/
CCOC(=O)/C=C/C(=O)OCC(=O)N1CCN(C(=O)c2ccco2)CC1,30,7,8,28,-6,4
CC(C)c1nc2sc3c(NCc4ccco4)ncnc3c2c2c1COC(C)(C)C2,78*,27,6,27,-66*,-1
COc1ccc(-c2sc3cc4c(cc3c2C#CC2(O)CCCCC2)OCO4)cc1,19,2,-12,-23,-11,-7
